We go through 27 compounds from PubChem BioAssay (NCATS).

SMILES strings stand for the structures. Inconclusive results are not listed. The source made the active and inactive calls. Unless noted, the call rests on the fitted dose curve; in most records, active means well fitted curve in the direction sought with a large enough effect; inconclusive means small, poorly fitted or top-dose-only effect, or another doubt; inactive means no such curve, though single readings can be large; an effect the other way counts as inactive or inconclusive.

The target in test [1] is D(1A) dopamine receptor (Homo sapiens) (UniProt P21728). The test can be described thus: HTS Assay for Allosteric Agonists of the Human D1 Dopamine Receptor: Primary Screen for Potentiators (AID 488982). Further: potency means the concentration at half of the fitted maximal effect. The procedure, abridged: (§1)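 Tetracycline-induced HEK293 Trex D1 cells with forced coupling to calcium, loaded with no-wash calcium dye; kinetic fluorescence read 180 s after compound addition for agonism, then a further 180 s after an EC20 dopamine challenge for potentiation.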
D(1A) dopamine receptor (Homo sapiens), sequence (P21728 whole entry, looked up, the tested form may be a part): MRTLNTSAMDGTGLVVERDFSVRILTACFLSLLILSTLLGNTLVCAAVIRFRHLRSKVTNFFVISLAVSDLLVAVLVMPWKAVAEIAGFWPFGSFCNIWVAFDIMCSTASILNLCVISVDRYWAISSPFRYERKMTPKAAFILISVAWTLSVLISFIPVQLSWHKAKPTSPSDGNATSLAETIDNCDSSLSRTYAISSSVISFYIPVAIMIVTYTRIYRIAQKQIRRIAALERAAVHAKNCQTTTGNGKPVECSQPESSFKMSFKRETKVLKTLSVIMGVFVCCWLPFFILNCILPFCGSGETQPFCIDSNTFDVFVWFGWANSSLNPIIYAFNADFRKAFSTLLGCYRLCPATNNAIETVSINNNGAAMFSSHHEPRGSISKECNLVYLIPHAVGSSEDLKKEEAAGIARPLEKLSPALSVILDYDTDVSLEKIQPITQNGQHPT

Test [2] has the same target. The test is described as follows: HTS Assay for Allosteric Agonists of the Human D1 Dopamine Receptor: Primary Screen for Antagonists (AID 488983).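 Further: calcium flux response to an EC80 dopamine challenge measured with no-wash dye; on the % scale 0 is the no-effect control and ±100 the full control effect; nearly all actives have a fitted effect of over 65% in size.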 The procedure, abridged:
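Calcium flux readout, no-wash dye, inducible HEK293 T-REx D1 line (force-coupled). Compound added after 10 s baseline, 180 s kinetic read; then dopamine at EC80, further 180 s read.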

Test [3] has as its target ATP-dependent 6-phosphofructokinase (Trypanosoma brucei brucei) (UniProt O15648). The test is described as follows: qHTS Assay to Find Inhibitors of T. brucei phosphofructokinase: hit validation (AID 492961).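 Further: luminescence reports ADP formed as PFK phosphorylates fructose-6-phosphate with ATP; series mostly up to about 51 µM; on the % scale 0 is the no-effect control and ±100 the full control effect.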 The procedure, abridged: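 Inhibition of parasite PFK is measured as reduced ADP formation, quantified via luciferase after ATP depletion. Assay used 0.1 mM ATP, 0.5 mM F6P, 1.25 nM enzyme, 45 min incubation.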
For orientation: In qHTS, concentration-response curves come from the screen itself.

Test [4] is described as follows: Validation screen for small molecules that induce genotoxicity in human embryonic kidney (HEK293T) cells expressing luciferase-tagged ELG1 (AID 493106). Further: 0% is about no effect. The gist of the method:
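qHTS format; 2,000 HEK293T ELG1-luc cells/well; 23 nL compound via pin tool; 16 hr, 37 °C/5% CO2; ONE-Glo, 30 min RT; luminescence read.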

A short description of test [5]: Nrf2 qHTS screen for inhibitors: Validation (AID 493153; active means well fitted inhibition curve with a large enough effect in the main read-out, with a control signal flat, not every such curve was filed as active). Conditions: Potency: luciferase luminescence; viability change: measured here: cytotoxicity max response. The gist of the method:
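Concentration-response test in A549 ARE_Fluc reporter cells (5% FBS OPTI-MEM), compound exposure 18-24 h at 37°C, 5% CO2. Cell viability measured first by CellTiter-Fluor fluorescence; ARE-driven luciferase luminescence then measured as Nrf2 activity.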

Test [6] is described as follows: qHTS for Inhibitors of Cell Surface uPA Generation: Validation Assay (AID 493164).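 Further: RAW 264.7 macrophage cells exposed to compound for 18 h; 0% is about no effect.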 The procedure, abridged:
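Compounds are titrated over seven points (2.45 nM–38.3 uM final) onto pre-plated RAW 264.7 cells and incubated for 18 h. Retained intracellular ATP, measured with ATP-Lite, indicates blocked lethal factor entry.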

Test [7] concerns the target Galactokinase (Homo sapiens) (UniProt P51570). The test is described as follows: qHTS Validation Assay for Inhibitors of Human Galactokinase (GALK) (AID 493189). Further: 0% is about no effect. The gist of the method:
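Luminescence from leftover ATP (Kinase-Glo Plus, 10 min) served as read-out after a 1 h room-temperature reaction of 5 nM GALK, 100 uM galactose and 35 uM ATP at pH8.0.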

Test [8] has as its target D(1A) dopamine receptor (Homo sapiens) (UniProt P21728). The test can be described thus: HTS Assay for Allosteric Agonists of the Human D1 Dopamine Receptor: Primary Screen for Agonists (AID 488981). Further: 0% is about no effect. The procedure, abridged: as §1
In test [9] the target is ATPase family AAA domain-containing protein 5 (Homo sapiens) (UniProt Q96QE3). The test is described as follows: Validation screen for small molecules that inhibit ELG1-dependent DNA repair in human embryonic kidney (HEK293T) cells expressing luciferase-tagged ELG1 (AID 493107).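 Further: cells co-treated with the DNA-damaging agent 5-fluorouridine alongside compound; series mostly up to about 46 µM; on the % scale 0 is the no-effect control and ±100 the full control effect; inhibitors lower the ELG1-luciferase luminescence signal; nearly all actives have a fitted effect of over 70% in size.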 The procedure, abridged: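 ELG1-luciferase HEK293T reporter; 5-fluorouridine + compound/DMSO, 16 hr, 37 °C, 5% CO2; ONE-Glo 30 min RT; luminescence read, qHTS format.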
ATPase family AAA domain-containing protein 5 (Homo sapiens), sequence (Q96QE3 whole entry, looked up, the tested form may be a part): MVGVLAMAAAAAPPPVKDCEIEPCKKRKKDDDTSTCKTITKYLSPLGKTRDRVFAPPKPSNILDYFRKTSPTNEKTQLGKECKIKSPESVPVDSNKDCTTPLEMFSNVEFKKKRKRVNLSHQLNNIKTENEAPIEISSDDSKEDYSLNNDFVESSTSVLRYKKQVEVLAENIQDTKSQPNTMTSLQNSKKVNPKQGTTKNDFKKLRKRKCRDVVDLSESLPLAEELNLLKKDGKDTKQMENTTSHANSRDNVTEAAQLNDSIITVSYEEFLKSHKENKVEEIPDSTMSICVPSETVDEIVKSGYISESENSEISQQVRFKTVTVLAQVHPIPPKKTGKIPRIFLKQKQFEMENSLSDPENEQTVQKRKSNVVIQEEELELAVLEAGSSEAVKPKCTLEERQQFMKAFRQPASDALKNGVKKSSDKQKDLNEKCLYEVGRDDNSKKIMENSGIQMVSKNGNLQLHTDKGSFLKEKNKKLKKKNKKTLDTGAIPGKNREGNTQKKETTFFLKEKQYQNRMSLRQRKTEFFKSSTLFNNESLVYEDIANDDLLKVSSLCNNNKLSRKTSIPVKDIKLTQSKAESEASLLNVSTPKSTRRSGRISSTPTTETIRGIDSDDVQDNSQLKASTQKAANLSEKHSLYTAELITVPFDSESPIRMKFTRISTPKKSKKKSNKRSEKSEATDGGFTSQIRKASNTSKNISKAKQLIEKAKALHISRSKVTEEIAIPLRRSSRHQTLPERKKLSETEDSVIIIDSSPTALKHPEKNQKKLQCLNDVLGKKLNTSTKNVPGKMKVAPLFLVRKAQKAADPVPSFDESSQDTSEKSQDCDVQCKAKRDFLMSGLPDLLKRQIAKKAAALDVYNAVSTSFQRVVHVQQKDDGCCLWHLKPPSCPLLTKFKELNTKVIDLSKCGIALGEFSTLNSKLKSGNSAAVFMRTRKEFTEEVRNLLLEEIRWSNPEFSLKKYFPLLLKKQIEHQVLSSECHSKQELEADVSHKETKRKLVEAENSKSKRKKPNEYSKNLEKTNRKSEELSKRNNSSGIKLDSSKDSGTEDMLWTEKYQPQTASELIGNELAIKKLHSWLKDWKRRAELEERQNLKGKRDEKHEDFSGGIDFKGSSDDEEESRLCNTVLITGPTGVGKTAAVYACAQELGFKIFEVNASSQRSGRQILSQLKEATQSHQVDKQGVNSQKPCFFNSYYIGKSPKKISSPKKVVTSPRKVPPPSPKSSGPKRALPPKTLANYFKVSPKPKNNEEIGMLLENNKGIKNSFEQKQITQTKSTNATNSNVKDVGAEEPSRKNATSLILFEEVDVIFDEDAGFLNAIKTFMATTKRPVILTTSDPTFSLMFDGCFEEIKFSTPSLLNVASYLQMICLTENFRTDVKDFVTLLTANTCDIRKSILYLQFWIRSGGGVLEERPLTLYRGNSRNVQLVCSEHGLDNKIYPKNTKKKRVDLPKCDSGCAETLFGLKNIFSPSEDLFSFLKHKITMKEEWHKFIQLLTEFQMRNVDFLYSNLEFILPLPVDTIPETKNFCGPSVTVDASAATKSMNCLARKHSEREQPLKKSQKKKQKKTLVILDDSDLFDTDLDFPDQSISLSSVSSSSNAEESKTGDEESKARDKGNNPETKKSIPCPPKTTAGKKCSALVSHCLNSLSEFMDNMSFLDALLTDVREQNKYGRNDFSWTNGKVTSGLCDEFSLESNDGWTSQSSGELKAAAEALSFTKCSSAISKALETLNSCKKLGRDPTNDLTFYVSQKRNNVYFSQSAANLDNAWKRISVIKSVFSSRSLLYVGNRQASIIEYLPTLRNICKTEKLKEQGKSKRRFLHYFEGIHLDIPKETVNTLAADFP

The target in test [10] is Thyrotropin-releasing hormone receptor (Homo sapiens) (UniProt P34981). The test is described as follows: qHTS for Small Molecule Agonists and Allosteric Enhancers of Human TRH Receptor: Validation Screen for Agonists (AID 493127;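 active means calcium activation more than 3 SD above the typical response in the agonist read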;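 further: intracellular calcium rise by fluo-8 fluorescence before TRH EC20 addition; 0% is about no effect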). To be noted: TRH receptor agonist cell assay; at 2 µM; stronger effect = higher value. The procedure, abridged:
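Read-out: intracellular calcium release measured kinetically by FDSS (fluo-8, ex 480/em 530 nm), 1 reading/s after a 10-cycle baseline. TRHR cells, 2000/well, cultured 18 h at 33.5C, dye-loaded at room temp. Compound-evoked positive calcium signal flags agonists.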

Thyrotropin-releasing hormone receptor (Homo sapiens), sequence (P34981 whole entry, looked up): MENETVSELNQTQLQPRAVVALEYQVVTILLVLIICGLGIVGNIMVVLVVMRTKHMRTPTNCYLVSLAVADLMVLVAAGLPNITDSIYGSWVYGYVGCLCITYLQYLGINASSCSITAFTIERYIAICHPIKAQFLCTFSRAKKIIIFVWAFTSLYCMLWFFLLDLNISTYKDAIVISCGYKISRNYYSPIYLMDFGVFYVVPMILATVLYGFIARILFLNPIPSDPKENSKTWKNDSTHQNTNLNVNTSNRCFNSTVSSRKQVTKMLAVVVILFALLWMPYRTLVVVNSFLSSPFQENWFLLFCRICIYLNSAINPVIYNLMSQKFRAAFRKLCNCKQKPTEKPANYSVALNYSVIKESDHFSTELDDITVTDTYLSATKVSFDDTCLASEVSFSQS
ATP-dependent 6-phosphofructokinase (Trypanosoma brucei brucei), sequence (O15648 whole entry, looked up): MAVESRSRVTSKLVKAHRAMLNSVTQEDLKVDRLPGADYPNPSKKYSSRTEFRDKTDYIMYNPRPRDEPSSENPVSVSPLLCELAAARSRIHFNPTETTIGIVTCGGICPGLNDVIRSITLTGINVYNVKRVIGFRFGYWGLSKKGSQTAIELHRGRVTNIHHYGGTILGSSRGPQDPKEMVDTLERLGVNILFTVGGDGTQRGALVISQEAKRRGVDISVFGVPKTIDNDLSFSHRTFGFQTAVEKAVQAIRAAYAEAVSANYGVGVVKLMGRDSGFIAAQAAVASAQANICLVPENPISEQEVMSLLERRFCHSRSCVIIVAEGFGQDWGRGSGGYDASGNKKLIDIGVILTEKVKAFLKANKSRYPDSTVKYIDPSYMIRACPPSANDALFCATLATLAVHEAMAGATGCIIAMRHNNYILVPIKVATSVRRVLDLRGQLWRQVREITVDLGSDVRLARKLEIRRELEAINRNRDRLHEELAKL
Galactokinase (Homo sapiens), sequence (P51570 whole entry, looked up): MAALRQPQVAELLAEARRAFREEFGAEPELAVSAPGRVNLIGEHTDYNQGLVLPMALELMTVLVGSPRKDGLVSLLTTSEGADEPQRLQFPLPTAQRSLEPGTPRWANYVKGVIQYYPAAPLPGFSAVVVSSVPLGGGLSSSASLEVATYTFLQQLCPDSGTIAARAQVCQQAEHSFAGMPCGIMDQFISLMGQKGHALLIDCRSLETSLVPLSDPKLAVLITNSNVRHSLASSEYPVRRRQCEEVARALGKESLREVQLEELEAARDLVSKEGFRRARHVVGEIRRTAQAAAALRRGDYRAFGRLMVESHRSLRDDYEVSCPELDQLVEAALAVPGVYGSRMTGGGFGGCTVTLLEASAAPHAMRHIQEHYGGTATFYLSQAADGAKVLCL

Consider `CCc1cccc(N(C)C(N)=Nc2cccc3ccccc23)c1`, for which the Potency result in test [1], in test [2], in [4] and in [5] was “inactive” in each case. Moreover, the compound was called inactive in test [3], in test [6] and in test [7]. Further, the viability change in [5] was -0.401%.
For the compound `CC(C)(C)c1ccc(C(=O)CCCN2CCC(OC(c3ccccc3)c3ccccc3)CC2)cc1`, the Potency result in [8], in [4] and in test [5] was “inactive” in each case. Further, the compound was classed as inactive in test [3] and in [6]. The viability change in [5] is -5.59%.
Regarding `OC(CCN1CCCCC1)(c1ccccc1)C1CCCCC1` (configuration not stated), the Potency entry in test [1], in [2], in [4], in test [9] and in test [5] was “inactive” each time. Also, the compound was called inactive in [3], in test [6] and in test [7]. Also, the viability change in test [5] was -0.392%.
On to `CN(C)[C@@H]1C(=O)C(C(N)=O)=C(O)[C@@]2(O)C(=O)C3=C(O)c4c(O)ccc(Cl)c4[C@@H](O)[C@H]3C[C@@H]12`, for which the Potency result in test [8], in test [1], in test [4] and in test [9] was “inactive” throughout. For the same compound, the result in [6] was inactive.
On to `CCN1CCC[C@H]1CNC(=O)c1c(O)c(Cl)cc(Cl)c1OC`, for which the Potency entry in test [1], in test [2], in [4], in test [9] and in test [5] was “inactive” throughout. For the same compound, the outcome in [3], in test [6] and in test [7] was inactive. Also, in test [10], the activation was 0.938% (inactive). Moreover, the viability change in test [5] was -0.523%.
`O=C1CC2(CCCC2)CC(=O)N1CCCCN1CCN(c2ncccn2)CC1`: the Potency entry in test [8], in test [2], in test [4] and in [9] was “inactive” each time. Further, the activation in test [10] is 0.688% (inactive). Moreover, the compound was classed as inactive in test [6] and in [7].
Turning to `CNCCC(Oc1ccccc1OC)c1ccccc1` (configuration not stated), the Potency entry in test [8], in [1], in [4], in [9] and in [5] was “inactive” in each case. In addition, the activation in test [10] was 2.38% (inactive). Besides, the viability change in test [5] turned out to be 4.36%. The compound was called inactive in test [6] and in test [7].
Regarding `NC(Cc1ccc(Cl)cc1)C(=O)O` (configuration not stated), the Potency entry in test [1], in test [2], in test [4], in test [9] and in [5] was “inactive” in each case. For the same compound, in [10], the activation was 0.75% (inactive). In addition, the viability change in [5] is -1.14%. Also, the compound was classed as inactive in test [6] and in test [7].
With `CN1CCN(CC(=O)N2c3ccccc3C(=O)Nc3cccnc32)CC1`, the Potency result in test [8], in test [2], in test [4] and in [5] was “inactive” in each case. In addition, the viability change in test [5] was determined as 11.6%. Also, the result in test [6] and in test [7] was inactive.
With `O=C(O)CP(=O)(O)O`, the Potency result in test [1], in [2], in test [4] and in [9] was “inactive” throughout. Moreover, the compound was classed as inactive in test [3], in test [6] and in test [7].
For the compound `O=C(O)CN(CCN(CC(=O)O)CC(=O)O)CCN(CC(=O)O)CC(=O)O`, the Potency result in test [8], in test [1], in [4], in test [9] and in test [5] was “inactive” throughout. The activation in test [10] is 1.81% (inactive). Besides, the viability change in test [5] is -0.829%. In addition, the compound was classed as inactive in test [6] and in test [7].
As for `NC(N)=N/N=C/c1c(Cl)cccc1Cl`, the Potency entry in [8], in [4], in [9] and in test [5] was “inactive” each time. For the same compound, the compound was called inactive in test [3], in [6] and in test [7]. Further, the viability change in [5] came out at 6.68%.
With `Nc1nc(N)c2nc(-c3ccccc3)c(N)nc2n1`, the Potency entry in [8], in [1] and in [5] was “inactive” each time. In addition, the activation in test [10] was -0.0625% (inactive). Also, the viability change in test [5] is 5.44%. Moreover, the call in test [6] and in [7] was inactive.
Consider `CCCCCCCC/C=C\CCCCCCCC(=O)NCc1ccc(O)c(OC)c1`, for which the Potency entry in [8], in test [2], in test [4] and in test [9] was “inactive” throughout. The compound was classed as inactive in test [3] and in [6].
In the case of `NS(=O)(=O)c1cc2c(cc1Cl)NC(C1CC3C=CC1C3)NS2(=O)=O` (configuration not stated), the Potency result in test [8], in test [2], in test [4], in test [9] and in test [5] was “inactive” in each case. For the same compound, the activation in [10] is -0.25% (inactive). Further, the viability change in test [5] was 12.8%. Further, the call in test [6] and in test [7] was inactive.
As for `CCOC(=O)C1=C(C)NC(C)=C(C(=O)OC)C1c1cccc([N+](=O)[O-])c1` (configuration not stated), the Potency entry in test [8], in test [4] and in test [5] was “inactive” in each case. Further, the activation in test [10] was -4.62% (inactive). The viability change in test [5] came to 9.17%. Further, the outcome in test [6] and in [7] was inactive.
In the case of `CC(=O)OCC1=C(C(=O)O)N2C(=O)[C@@H](NC(=O)Cc3cccs3)[C@H]2SC1`, the Potency entry in [1], in [2], in test [4], in [9] and in test [5] was “inactive” in each case. Moreover, the compound was called inactive in test [3], in test [6] and in [7]. Moreover, in test [5], the viability change turned out to be 0.396%.
On to `Cc1scc2c1N(C(=O)CN1CCN(C)CC1)c1ccccc1NC2=O`, for which the Potency result in test [8], in test [2], in test [4], in [9] and in [5] was “inactive” each time. In addition, the viability change in test [5] worked out at 3.95%. Further, the compound was called inactive in test [6] and in test [7].
As to `CNC1(C)C2CCC(C2)C1(C)C` (configuration not stated), the Potency entry in [8], in test [1], in [4] and in [5] was “inactive” in each case. Besides, in test [10], the activation is 0.375% (inactive). For the same compound, the viability change in test [5] worked out at 3.39%. In addition, the result in test [6] and in test [7] was inactive.
For the compound `CC(C)COCC(CN(Cc1ccccc1)c1ccccc1)N1CCCC1` (configuration not stated), the Potency result in [8], in [1] and in test [4] was “inactive” each time. Moreover, the call in test [6] and in test [7] was inactive.
Turning to `COc1ccc([C@@H]2Sc3ccccc3N(CCN(C)C)C(=O)[C@@H]2OC(C)=O)cc1`, the Potency result in [8], in test [2], in test [4] and in test [9] was “inactive” each time. Also, the compound was called inactive in test [3], in [6] and in test [7].
Take `CCN(CC)CC(=O)Nc1c(C)cccc1C`: the Potency result in test [8], in test [1], in test [4] and in test [9] was “inactive” throughout. Besides, the activation in [10] is 1.5% (inactive). Moreover, the compound was called inactive in test [6] and in [7].
Regarding `CSc1ccc(C(=O)c2[nH]c(=O)[nH]c2C)cc1`, the Potency result in test [8], in test [4] and in [5] was “inactive” each time. Moreover, the Potency in test [1] is 2310 nM (active). Also, the result in test [3], in test [6] and in test [7] was inactive. For the same compound, the viability change in test [5] came out at 0%.
Regarding `CN1C[C@H](C(=O)N[C@]2(C)O[C@@]3(O)[C@@H]4CCCN4C(=O)[C@H](Cc4ccccc4)N3C2=O)C[C@@H]2c3cccc4[nH]cc(c34)C[C@H]21`, the Potency result in [8], in test [4] and in test [5] was “inactive” throughout. Also, in test [5], the viability change is -1.86%. The result in [6] was inactive.
Turning to `C#CCN(C)CCCOc1ccc(Cl)cc1Cl`, the Potency result in test [1], in test [2], in test [4] and in test [5] was “inactive” each time. Also, the result in test [3], in test [6] and in test [7] was inactive. The activation in [10] is -5.81% (inactive). In test [5], the viability change is -1.92%.
For the compound `CN(C)CC/C=C1\c2ccccc2COc2ccccc21`, the Potency entry in test [8], in test [1], in test [4], in test [9] and in test [5] was “inactive” throughout. For the same compound, the activation in test [10] was 2.94% (inactive). Further, in test [5], the viability change stood at 10.6%. Besides, the call in test [6] and in test [7] was inactive.
For `CCn1nc(C(=O)O)c(=O)c2cc3c(cc21)OCO3`, the Potency entry in test [1], in [2], in test [4], in test [9] and in test [5] was “inactive” throughout. Also, the outcome in test [3], in test [6] and in test [7] was inactive. Also, the viability change in [5] is -1.17%.
